Bioassay records (PubChem)
HTR5A ag: activates human HTR5A in OPRM1-OPRD1 agonist counter-screen. P47898. HTR5A agonist assay, luminescence, cell-based. activation, % at 9.3 µM. 0.61% of 340,000 active. AID 504692; in the data active = activation mostly above about 9.5%, no sharp cut-off; inactive = mostly below about 7.6%;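 note: 0% = cells with vehicle only and 100% = reference agonist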
MOR-DOR ag: agonists of human mu-delta opioid receptor heterodimerization; cells, OPRM1-OPRD1 heterodimerization, luminescence; activation, % at 9.3 µM; 0.3% of 340,000 active; AID 504326; in the data active = activation above about 18%;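 note: 0% = vehicle-treated cells and 100% = reference agonist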
Target sequence (P35372 whole entry, looked up): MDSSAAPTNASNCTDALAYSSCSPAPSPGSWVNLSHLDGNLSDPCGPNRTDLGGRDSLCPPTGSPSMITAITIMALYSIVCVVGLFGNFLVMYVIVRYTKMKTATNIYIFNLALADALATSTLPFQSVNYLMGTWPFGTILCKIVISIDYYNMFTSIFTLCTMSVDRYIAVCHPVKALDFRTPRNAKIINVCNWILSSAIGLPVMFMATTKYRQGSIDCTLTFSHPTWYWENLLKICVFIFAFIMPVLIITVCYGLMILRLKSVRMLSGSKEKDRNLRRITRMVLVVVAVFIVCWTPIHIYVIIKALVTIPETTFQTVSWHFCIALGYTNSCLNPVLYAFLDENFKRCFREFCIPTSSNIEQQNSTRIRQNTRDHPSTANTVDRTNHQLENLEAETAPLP
Target sequence (P41143 whole entry, looked up): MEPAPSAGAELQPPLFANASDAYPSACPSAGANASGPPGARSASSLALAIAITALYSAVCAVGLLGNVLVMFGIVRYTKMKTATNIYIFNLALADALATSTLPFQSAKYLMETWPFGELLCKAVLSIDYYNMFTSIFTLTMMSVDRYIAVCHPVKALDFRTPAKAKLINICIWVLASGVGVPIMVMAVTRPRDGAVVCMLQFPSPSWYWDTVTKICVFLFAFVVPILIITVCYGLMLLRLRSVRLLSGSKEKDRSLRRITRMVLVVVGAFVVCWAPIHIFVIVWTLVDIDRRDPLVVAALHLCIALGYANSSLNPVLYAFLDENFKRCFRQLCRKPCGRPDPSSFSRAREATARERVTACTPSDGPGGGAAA
MsrA inh: bovine MsrA inhibition | purified bovine MsrA, absorbance read-out | inhibition, % at 15.5 µM | 0.75% of 360,000 active; in the data active = inhibition above about 4.5%;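 note: 0% = vehicle wells with enzyme and 100% = reference inhibitor wells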
MOR-DOR inv ag: inverse agonist of human OPRM1-OPRD1 heterodimerization. cell-based MOR-DOR heterodimer luminescence, inverse agonism. inhibition, % at 9.3 µM. 0.21% of 340,000 active. AID 504357; in the data active = inhibition above about 22%, passing the limit was not always enough;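 note: 0% = cells with DMSO and 100% = wells without cells with DMSO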
HTR5A inv ctr: counter-screen for OPRM1-OPRD1 inverse agonists: human HTR5A inverse agonism; HTR5A cell line, luminescence; inhibition, % at 9.3 µM; 0.083% of 340,000 active; in the data active = inhibition mostly above about 23%, no sharp cut-off; inactive = mostly below about 18%;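 note: 0% = cells with DMSO and 100% = no-cell wells with DMSO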
MsrA act: activates bovine MsrA enzyme; purified bovine MsrA, absorbance read-out; activation, % at 10.6 µM; 0.3% of 360,000 active; AID 602163; in the data active = activation above about 7.5%;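 note: 0% = vehicle and 100% = reference activator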
The depositor's hits bear a star; · = not tested or not shown. An excerpt weighted towards active compounds, which were near 1.9% of everything screened.

SMILES	HTR5A ag	MOR-DOR ag	MsrA inh	MOR-DOR inv ag	HTR5A inv ctr	MsrA act
CC(C)CCNC(=O)[C@@H](Cc1ccccc1)NC(=O)[C@H]1O[C@@H](n2ccc(=O)[nH]c2=O)[C@H](O)[C@@H]1O	·	·	0	·	·	·
COC(=O)[C@]12C[C@H](CC(=O)N3CCCCC3)C(=O)N(Cc3ccc4c(c3)OCO4)C1=C[C@H](COCc1ccccc1)O[C@@H]2C	·	·	0	·	·	·
O=C(NNc1cc(Cl)cc(Cl)c1)c1cccs1	-1	-5	0	23	4	-1
O=C(CCCCCn1c(=S)[nH]c2ccc(N3CCOCC3)cc2c1=O)NCc1ccc(Cl)cc1	13*	2	0	-11	-35	-3
O=C(NCc1ccccc1)[C@H]1CCCN1	·	·	0	·	·	·
Cc1cc(=O)oc2cc(OC(C(=O)O)c3ccccc3)ccc12 (stereo not given)	11*	-1	2	4	-41	-13
CCOc1ccc(C(=O)N2CCN(Cc3ccccc3)CC2)cc1	-4	-1	0	3	14	-3
COC(=O)CCC(=O)c1oc2ccc(Br)cc2c1N	12*	-3	1	13	-26	-17
Cc1cc(C)c2c(c1)CC(C)(C)CC2=O	9.2*	-2	0	9	-38	-9
COc1ccccc1N(C(=O)CCl)c1cn(C(C)=O)c2ccccc12	39*	50*	2	-252	8	-5
Cc1occc1-c1nnc(SCC(=O)Nc2ccccc2N2CCCCC2)n1C	9.8*	2	0	-12	-16	-10
CC(Nc1cc(N2CCCC2)ccc1[N+](=O)[O-])c1ccccc1 (stereo not given)	7	0	0	-1	-1	-5
N#Cc1cccnc1Nc1ccc(Cl)cc1	8	-2	1	9	-22	-11
COc1cccc(C(=O)N[C@H](C(=O)N2CCC[C@H]2C(=O)NC2CCCC2)C2CCCCC2)c1	·	·	0	·	·	·
CCN(CC)c1ccc(C(=C2C=CC(=[N+](CC)CC)C=C2)c2ccccc2)cc1	-2	52*	-1	-229	8	-3
CCCc1nnc(NC(=O)c2ccncc2)s1	2	-1	2	4	-5	-8
Cc1ccccc1CNC(=O)C1CCN(c2nnc(N3CCCC3=O)s2)CC1	0	-1	0	5	10	-8
CC(C)CN(Cc1cc(=O)oc2cc(-c3ccccc3)c(O)cc12)CC(C)C	17*	20*	2	-105	10	-4
Cc1c(C(=O)Nc2nc3ccccc3[nH]2)oc2ccc(Br)cc12	-2	2	1	-9	-4	-3
CC(=O)c1c(C)n(CC(=O)NCc2ccco2)c2ccccc12	9.8*	1	1	-3	9	-2
O=C1C(Cl)=C(NCCN2CCCCC2)C(=O)c2ccccc21	5	17	·	-108	28	18*
O=C(/C=C/c1ccccc1)c1ccccc1	-3	0	0	-2	11	-4
Cc1cc(NC(=O)c2ccc(COc3ccccc3Cl)o2)no1	9.7*	3	-1	-15	-12	-3
O=C1Nc2ccccc2C1=Nc1cccc(Cl)c1	-6	-11	-1	53*	21	0
CCCCNC(=O)C[C@H]1C[C@@]2(C(=O)OC)C(=C[C@H](COCc3ccccc3)O[C@@H]2C)N(CCC2=CCCCC2)C1=O	·	·	-1	·	·	·
SMILES	HTR5A ag	MOR-DOR ag	MsrA inh	MOR-DOR inv ag	HTR5A inv ctr	MsrA act
COc1ccc(OC)c(-c2cc(C3CCN(c4cc(Cl)nc(N)n4)CC3)[nH]n2)c1	10*	1	1	-3	-5	-2
COc1ccc(NC(=O)CN(C)C(=O)/C=C/c2cn(-c3ccccc3)nc2-c2ccc(F)cc2)cc1	0	0	3	-2	0	1
CCN1CCN(c2ccc(NC(=O)c3ccc4c(c3)[nH]c(=O)n4Cc3ccc(F)cc3)cc2)CC1	12*	1	2	-4	10	-1
C=CCN1C(=O)/C(=N/n2cnnc2)c2ccccc21	2	-8	0	46*	-7	4
CCn1nc(NC(=O)C(C)C)c2cc3cccc(C)c3nc21	11*	4	0	-18	-41	-2
NCCc1c(-c2ccccc2)n(-c2ccccc2)c2ccccc12	14*	8	1	-42	-10	3
